Inconclusive results are not listed. A call without a number means that no potency is given here. Calls of active or inactive are those of the source. Calls come from the whole dose curve; as a rule, active = well fitted inhibition curve with a large enough effect in the signal ratio, with a control signal flat (not every such curve was filed as active); inconclusive = small, poorly fitted or top-dose-only effect, or effect the other way, or a change in a side signal; inactive = flat fitted curve, though single readings scatter; the % refers to the signal ratio.
Each compound was assayed against Glucocorticoid receptor (Homo sapiens) (UniProt P04150) (assay: qHTS assay for small molecule antagonists of glucocorticoid receptor signaling (AID 588533)). Details: HeLa MMTV-bla, GRE beta-lactamase ratio, antagonist mode, 18 h; series mostly up to 76.8 µM.
Sequence of Glucocorticoid receptor (Homo sapiens) (P04150 whole entry, looked up): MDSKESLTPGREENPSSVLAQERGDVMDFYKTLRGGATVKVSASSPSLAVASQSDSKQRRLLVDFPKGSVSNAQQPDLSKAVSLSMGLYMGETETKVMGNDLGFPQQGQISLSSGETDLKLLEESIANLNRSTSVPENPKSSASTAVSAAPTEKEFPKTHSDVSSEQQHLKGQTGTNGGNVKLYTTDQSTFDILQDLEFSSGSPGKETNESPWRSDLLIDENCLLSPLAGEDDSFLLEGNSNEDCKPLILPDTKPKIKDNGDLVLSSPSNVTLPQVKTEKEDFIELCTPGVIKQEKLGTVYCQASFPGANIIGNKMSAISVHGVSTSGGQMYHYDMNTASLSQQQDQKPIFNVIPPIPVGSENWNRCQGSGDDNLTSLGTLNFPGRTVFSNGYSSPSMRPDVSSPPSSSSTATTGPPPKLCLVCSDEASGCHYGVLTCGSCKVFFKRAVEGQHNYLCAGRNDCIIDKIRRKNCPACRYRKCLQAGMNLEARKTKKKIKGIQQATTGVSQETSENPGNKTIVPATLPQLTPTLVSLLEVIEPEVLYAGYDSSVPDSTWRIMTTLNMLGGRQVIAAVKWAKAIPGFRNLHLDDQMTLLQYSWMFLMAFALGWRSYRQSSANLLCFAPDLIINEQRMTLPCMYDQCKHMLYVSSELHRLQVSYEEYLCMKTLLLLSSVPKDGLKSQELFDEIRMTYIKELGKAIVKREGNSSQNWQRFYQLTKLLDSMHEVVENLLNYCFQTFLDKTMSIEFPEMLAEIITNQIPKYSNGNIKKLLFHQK
Description: NIH Chemical Genomics Center [NCGC] U.S. Environmental Protection Agency [EPA] National Institutes of Environmental Health Sciences [NIEHS] National Toxicology Program [NTP] NCGC Assay Overview The Glucocorticoid receptor (GR), a nuclear receptor subfamily member and its natural ligands includes […] etc. The GR is a validated drug target for inflammation. GR ligands such as dexamethasone are clinically available as anti-inflammatory drugs. Glucocorticoids implicate a role in carbohydrate, protein and lipid metabolisms and programmed cell death. They are also a component of many chemotherapy regimens for the treatment of leukemias, lymphomas, and myelomas because of their role in the induction of apoptosis.
NCGC Assay Protocol Summary Using a beta-lactamase reporter-gene under control of glucocorticoid response element (GRE), a cell-based assay [CellSensor MMTV-bla HeLa cell line assay developed by Invitrogen] was used to measure GR ligands signaling. CellSensor MMTV-bla HeLa cells were used with assay medium containing 1% charcoal/dextran treated FBS, 0.1 mM NEAA, 1 mM sodium pyruvate and 25mM HEPES. The assay was performed in clear bottom black Greiner 1536-well plates. Library compounds were measured for their ability to inhibit the reporter gene activity. Compounds were screened in a titration series in 1536-well format. […] Data was normalized relative to Dexamethasone control (2 nM, 100%), and DMSO only wells (basal, 0%). Concentration-response titration points for each compound were fitted to the Hill equation yielding concentrations of half-maximal inhibition (IC50) and maximal response (efficacy) values. qHTS protocol for GR beta-lactamase assay in antagonist mode [Step] [Parameter] [Value] [Description] 1. Reagent; 5 uL; 1500 cells/well 2. Incubation; 37 C for 3-5 hrs 3. Compounds; 23 nL; 0.59 nM to 92 uM 4. […] Agonist (Stimulator); 1uL; Dexamethasone at 2 nM (final) concentration 6. Incubation; 37 C for 18 hrs 7. Detection reagent; 1 uL of CCF4-dye 8. Incubation; RT for 2 hrs 9. Detection; Fluorescence; Envision plate reader

**Q.** For `Cc1ccccc1C(OCCN(C)C)c1ccccc1` (stereo unspecified), which Potency is on record?
**A.** inactive

**Q.** How did the Potency turn out when `CC(=O)Oc1ccccc1C(=O)O` was run?
**A.** inactive

**Q.** With `NC[C@H](O)c1ccc(O)c(O)c1` as the compound, how does the Potency read?
**A.** inactive

**Q.** For `O=C1CCC(N2C(=O)c3ccccc3C2=O)C(=O)N1` (stereo unspecified), which Potency is on record?
**A.** inactive

**Q.** `CC(C)(Sc1ccc(CCN(CCCCC2CCCCC2)C(=O)NC2CCCCC2)cc1)C(=O)O` was tested. Which Potency did it give?
**A.** 20 µM (active)

**Q.** `CCCC(CCC)C(=O)O` was tested. Which Potency did it give?
**A.** inactive

**Q.** `O=c1[nH]cnc2[nH]ncc12` was tested. Which Potency did it give?
**A.** inactive

**Q.** How did the Potency turn out when `O=NN(CCCl)C(=O)NCCCl` was run?
**A.** inactive

**Q.** Which Potency does the source give for `C[C@]12CCC(=O)C=C1CC[C@@H]1[C@@H]2[C@@H](O)C[C@@]2(C)[C@H]1CC[C@]2(O)C(=O)CO` here?
**A.** inactive

**Q.** `NC(=O)c1cnccn1` was tested. Which Potency did it give?
**A.** inactive

**Q.** For `Cn1cnc([N+](=O)[O-])c1Sc1ncnc2nc[nH]c12`, which Potency is on record?
**A.** inactive
